Records with an inconclusive call do not appear. Active and inactive are the calls of the source. Calls come from the whole dose curve; as a rule, active = well fitted inhibition curve with a large enough effect; inconclusive = small, poorly fitted or top-dose-only effect; inactive = flat fitted curve, though single readings scatter. Square brackets hold non-standard residues; d marks the D form. Peptide text beside a SMILES is read from it. Dolaproine = CO[C@@H]([C@@H]1CCCN1)[C@@H](C)C(=O)O; Dil = CC[C@H](C)[C@H](NC)[C@@H](CC(=O)O)OC; NMeV = CN[C@H](C(=O)O)C(C)C
Test: Identification of antibody-drug conjugate (ADC) payloads which are substrates of ATP-binding cassette drug efflux transporters: ABCB1-HeLa-KB-8-5-11 cell line
Details: KB-8-5-11 (P-gp overexpressing HeLa) viability, CellTiter-Glo, 48 h; series mostly up to 31.4 µM; activity change, negative = less viable: at the top concentration
From the text: Antibody-drug conjugates (ADCs) feature an antibody recognizing a specific protein joined to a potent toxic payload. Numerous antibody-drug conjugates have received FDA approval; however, clinical resistance arises. Resistance mechanisms include decreased expression or mutation of the antibody target, impaired payload release, or increased expression of ATP-binding cassette (ABC) efflux transporters associated with multidrug resistance. We therefore sought to characterize the interaction of ABC multidrug transporters with ADC payloads. We performed a high-throughput screen with 27 common ADC payloads using cells lines expressing ABC transporters P-glycoprotein (P-gp, encoded by ABCB1) or ABCG2 (encoded by ABCG2). Confirmatory assays were also performed using cells transfected to express P-gp, ABCG2, or MRP1 (encoded by ABCC1). Several commonly used ADC payloads were substrates of P-gp, including calicheamicin gamma1, monomethyl auristatin E, DM1, and DM4. All the pyrrolobenzodiazepines tested - SJG136, SGD-1882, SG2057, and SG3199 - were substrates of P-gp, ABCG2, and MRP1. […] These findings highlight the risk of transporter-mediated resistance with certain ADC payloads and underscore the importance of selecting payloads that evade ABC transporter recognition in future ADC development.
HEK-293 cells were transfected with empty vector (pcDNA) or vector containing the human ABCB1 (MDR-19), ABCG2 (R-5), or ABCC1 gene (MRP1) and were maintained in EMEM with 2 mg/mL G418 added to maintain transporter expression. The HeLa derivative KB-3-1 and the P-gp overexpressing KB-8-5-11 subline were maintained in DMEM; KB-8-5-11 additionally received 100 ng/mL colchicine. H460 parental cells were obtained from the Division of Cancer Treatment and Diagnosis Tumor Repository, National Cancer Institute at Frederick, MD and were cultured in RPMI. The ABCG2 expressing subline H460 MX20 was generated by selecting H460 cells in 20 nM mitoxantrone. Media in all cases was supplemented with 10% FBS and 1% penicillin-streptomycin. We explored 27 common ADC payloads, in two orthogonal, paired cell line sets-a drug selected and transfected set for each transporter--to identify substrates of the ABC transporters P-gp and ABCG2. Compounds were sourced from Levena Biopharma (San Diego, CA), Selleck Chem (Houston, TX), ChemieTek (Indianapolis, IN), or Microsource Discovery Systems (Gaylordsville, CT). Screening was performed as previously described. Briefly, cells were plated at a density of 500 cells/well in 1536 well plates with compounds added using a 1536-head pin tool (Kalypsys, San Diego CA). Cells were incubated with cytotoxic drugs and processed with CellTiter Glo reagent (Promega, Madison, WI) to determine viability after 48 hours. P-gp substrates were identified by comparing compound activity between paired sets of low-expressing (sensitive) and over-expressing (resistant) cell lines.

SMILES	Potency	activity change, negative = less viable
CC[C@H](C)[C@@H]([C@H](N)CC(=O)N1CCC[C@H]1[C@H](OC)[C@@H](C)C(=O)N[C@@H](Cc1ccccc1)c1nccs1)N(C)C(=O)[C@@H](NC(=O)[C@H](C(C)C)N(C)C)C(C)C	6.7 nM (active)	
COc1cccc2c1C(=O)c1c(O)c3c(c(O)c1C2=O)C[C@@](O)(C(=O)CO)C[C@@H]3O[C@H]1C[C@H](N)[C@H](O)[C@H](C)O1	16700 nM (active)	
COC(=O)c1cc2c3c(cc(O)c2[nH]1)N(C(=O)c1cc2cc(OC)c(OC)c(OC)c2[nH]1)CC3CCl (stereo not drawn)	0.6 nM (active)	
CC(C)(C)OC(=O)Nc1ccc2[nH]c(C(=O)N3C[C@@H](CCl)c4c3cc(O)c3ccccc43)cc2c1	9.4 nM (active)	
CC[C@H](C)[C@@H]([C@H](N)CC(=O)N1CCC[C@H]1[C@H](OC)[C@@H](C)C(=O)N[C@@H](Cc1ccccc1)c1nccs1)N(C)C(=O)[C@@H](NC(=O)[C@@H](NC)C(C)C)C(C)C	1.9 nM (active)	
CN(C)CCOc1ccc2[nH]c(C(=O)N3C[C@@H](CCl)c4c3cc(O)c3ccccc43)cc2c1	0.7 nM (active)	
CCc1c2c(nc3ccc(O)cc13)-c1cc3c(c(=O)n1C2)COC(=O)[C@]3(O)CC	1330 nM (active)	
CC[C@H](C)[C@@H]([C@@H](CC(=O)N1CCC[C@H]1[C@H](OC)[C@@H](C)C(=O)N[C@@H](Cc1ccccc1)C(=O)O)OC)N(C)C(=O)[C@@H](NC(=O)[C@@H](NC)C(C)C)C(C)C (H-[NMeV]V[Dil][Dolaproine]F-OH)	265 nM (active)	
CC[C@]1(O)CC2CN(CCc3c([nH]c4ccccc34)[C@@](C(=O)OC)(c3cc4c(cc3OC)N(C)[C@H]3[C@@](O)(C(=O)OC)[C@H](OC(C)=O)[C@]5(CC)C=CCN6CC[C@]43[C@@H]65)C2)C1 (stereo partly drawn)	298 nM (active)	
COc1cccc2c1C(=O)c1c(O)c3c(c(O)c1C2=O)C[C@@](O)(C(=O)CO)C[C@@H]3O[C@H]1C[C@H]2[C@H](O[C@@H]3[C@@H](OC)OCCN32)[C@H](C)O1	0.2 nM (active)	
CCN[C@H]1CO[C@@H](O[C@H]2[C@H](O[C@H]3C#C/C=C\C#C[C@]4(O)CC(=O)C(NC(=O)OC)=C3/C4=C\CSSSC)O[C@H](C)[C@@H](NO[C@H]3C[C@H](O)[C@H](SC(=O)c4c(C)c(I)c(O[C@@H]5O[C@@H](C)[C@H](O)[C@@H](OC)[C@H]5O)c(OC)c4OC)[C@@H](C)O3)[C@@H]2O)C[C@@H]1OC	420 nM (active)	
COc1ccc(C2=CN3C(=O)c4cc(OC)c(OCCCOc5cc6c(cc5OC)C(=O)N5C=C(c7ccc(N)cc7)C[C@@H]5C=N6)cc4N=C[C@H]3C2)cc1		0.446% (inactive)
COc1cc2cc(c1Cl)N(C)C(=O)C[C@H](O)[C@]1(C)O[C@H]1[C@H](C)C1C[C@@](O)(NC(=O)O1)[C@H](OC)/C=C/C=C(\C)C2	13300 nM (active)	
